Results as given in ChEMBL document CHEMBL1157539, “Thousands of chemical starting points for antimalarial lead identification” (Nature, 2010).

Experiments:
Assay type in all cases: functional
Plasmodium falciparum [1] = experiment: GSK_TCMDC: Inhibition of Plasmodium falciparum 3D7 in whole red blood cells, using parasite LDH activity as an index of growth. Test compounds present at 2uM
Plasmodium falciparum [2] = experiment: GSK_TCMDC: Inhibition of Plasmodium falciparum Dd2 in whole red blood cells, using parasite LDH activity as an index of growth. Test compounds present at 2uM
HepG2 = experiment: GSK_TCMDC: Percent inhibition of human HepG2 cell line. Test compounds present at 10uM.

Structure (SMILES)	Inhibition (Plasmodium falciparum [1]) [%]	Inhibition (Plasmodium falciparum [2]) [%]	Inhibition (HepG2) [%]
CCCCCCN1CCC(CNCc2cccc(Cl)c2)CC1.O=C(O)C(F)(F)F	85	13	8
CC(C)Nc1nc(NCCc2c[nH]cn2)nc(Nc2ccc(Oc3ccccc3)cc2)n1	95	9	0
CN1CCC(C(=O)N(Cc2ccc(-c3ccc(CNCCc4ccc(S(C)(=O)=O)cc4)cn3)cc2)Cc2ccc3c(c2)OCO3)CC1.O=C(O)C(F)(F)F	91	51	16
COc1cc(CNC2Cc3ccccc3C2)ccc1Oc1ccc2nc[nH]c2c1.O=C(O)C(F)(F)F	98	50	30
Cc1sc2nc(CSc3ccccc3)nc(N3CCN(CC(=O)NC4CC4)CC3)c2c1C	96	95	2
COc1cc(NC(=O)c2cccs2)c(OC)cc1NC(=O)Nc1cccc(Cl)c1	83	10	5
COc1cc(-c2nc3ccc(N4CCN(C)CC4)cc3[nH]2)cc(OC)c1OC	87	15	6
Clc1ccc(Sc2cncnc2N2CCOCC2)cc1	95	0	66
N#Cc1ccc(-c2cnc3ccc(NCCc4cccnc4)nn23)cc1	99	81	27
CCCc1cc(NCC)nc(Nc2ccc(F)cc2)n1	86	36	16
Oc1cc(-c2cccc(C(F)(F)F)c2)nc(Nc2ccc(Cl)c(Cl)c2)n1	97	97	57
CCCCCC1c2[nH]c3ccccc3c2CCN1C(=O)OCc1ccccc1 (centres undefined)	93	68	3
CCCCCCn1c(Sc2ccc(C#N)c([N+](=O)[O-])c2)nnc1-c1ccc(Cl)cc1	93	48	23
CC(C)(C)C/C=C\c1ccc(C(=O)NCC2CC2)cc1	94	88	0
CC(C)CCn1c(Sc2ccc(C#N)c([N+](=O)[O-])c2)nnc1-c1ccc(N(C)C)cc1	97	96	11
CC(=O)Nc1ccccc1OCc1cc2cc(C(=O)N3CCC(N4C(=O)OCc5ccccc54)CC3)ccc2o1	99	98	34
COc1ccc(Nc2nc(NC3CCCC3)cc(-c3ccc(OC)cc3)n2)cc1	86	15	12
Cc1cc(F)ccc1-c1nc(NCCCN2CCCC2=O)nc2c1ccc(=O)n2-c1c(F)cccc1F	88	80	0
CC(C)CNC(=O)c1cncc(-c2ccc(CN3CCC(N4CCCC4)CC3)cc2)c1.O=C(O)C(F)(F)F	100	42	25
Cc1cc(N[C@@H](Cc2ccccc2)C(=O)NC2CCCC2)nc(NCC2CCCCC2)n1.O=C(O)C(F)(F)F	100	96	18
CC(=O)Nc1ccc(NC(=O)c2cc(-c3ccc(C)cc3O)n[nH]2)cc1	100	78	0

Structure (SMILES)	Inhibition (Plasmodium falciparum [1]) [%]	Inhibition (Plasmodium falciparum [2]) [%]	Inhibition (HepG2) [%]
CCN(CC)CCOc1ccc(C(O)(C#CC(O)(c2ccc(C)cc2)c2ccc(OCCN(CC)CC)cc2)c2ccc(C)cc2)cc1 (centres undefined)	97	98	94
CC(=O)Oc1c(C2CCN(CCCCNC(=O)c3ccc(-c4ccc(C#N)cc4)cc3)CC2)ccc2c1CCCC2	88	52	21
CCC1CN(S(=O)(=O)c2ccc3c(c2)NC(=O)CC(=O)N3)c2cc(Cl)ccc2O1 (centres undefined)	99	65	0
CS(=O)(=O)c1cccc(-c2cnc(N)c3cc(-c4ccc(F)cc4)ccc23)c1	91	33	28
CN(Cc1ccccc1)C1CCN(c2cc(NC(=O)c3cccc(F)c3)ccn2)CC1.O=C(O)C(F)(F)F	93	3	2
Cc1nc(N)nc(N)c1Oc1cccc(Cl)c1.O=S(=O)(O)O	94	0	49
CNC(=O)CNC(=O)COc1cccc2ccccc12	98	0	3
COc1cccc(CN2CCC(N3CCc4cc(NC(=O)c5cc(C)on5)ccc43)C2)c1OC (centres undefined)	93	92	9
S=C(NCCN1CCOCC1)Nc1ccccc1	94	1	3
CCC[C@@H]([C@@H](Cc1ccc(C)s1)C(=O)N[C@@H](CNC(C)=O)C(=O)Nc1nccs1)N(O)C=O	97	96	0
CN(C)CCN1CCN(Cc2cccc(-c3csc(-c4nc5ccccc5[nH]4)c3)c2)CC1.O=C(O)C(F)(F)F	100	97	28
Cc1[nH]c(C)c(-c2ccc(-c3ccc4c(c3)OCO4)nc2)c(=O)c1Br	96	96	0
O=C(Nc1cccc(-c2nc3ccccc3s2)c1)c1ccccc1[N+](=O)[O-]	85	9	0
O=c1cc(NCCCCNCc2cccc(C(F)(F)F)c2)[nH]c2ccccc12	94	34	13
Oc1ccc2[nH]c(-c3ccc(F)cc3F)nc2c1CN1CCC(O)(c2ccccc2)CC1	96	70	16
N#Cc1cc([N+](=O)[O-])ccc1-n1nc(C(N)=O)n(Cc2cccc(F)c2)c1=S	100	100	6
O=C(Nc1ccccc1)N(Cc1ccc(-c2ccc(CNCc3ccc4c(c3)OCO4)cc2)cc1)C1CCN(Cc2ccccc2)CC1.O=C(O)C(F)(F)F	98	41	21
Cc1ccccc1NC(=S)NC1CCN(CCCCCNC(=O)/C=C/c2ccc(Cl)c(Cl)c2)CC1	99	7	14
COc1ccc(CCNCC(O)COc2nccc3c(S(=O)(=O)N4CCCNCC4)cccc23)cc1OC.Cl (centres undefined)	96	0	59
Cl.O=S(=O)(Nc1ccc2nccc(N3CCNCC3)c2c1)c1ccc2oc3ccccc3c2c1	100	2	16
O=C(O)C(F)(F)F.O=c1[nH]c2ccc(Nc3nccc(NCCc4ccccc4)n3)cc2[nH]1	100	6	0

Structure (SMILES)	Inhibition (Plasmodium falciparum [1]) [%]	Inhibition (Plasmodium falciparum [2]) [%]	Inhibition (HepG2) [%]
O=C(O)/C=C\C(=O)O.OCCN1CCN(C2Cc3ccc(F)cc3Sc3ccc(Cl)cc32)CC1 (centres undefined)	98	26	56
CCCC(=O)Nc1ccc(Nc2nc(C)cc(N3CCCC3)n2)cc1	100	46	31
CC(C)(C)NC(=O)COC(=O)c1c2c(nc3ccccc13)C(=Cc1ccc3c(c1)OCO3)CCC2	90	82	7
Cl.O=S(=O)(Nc1ccc2nccc(N3CCNCC3)c2c1)c1ccc2c(Cl)cccc2c1	100	2	11
CN1CCN(CCCN(Cc2cccc(-c3ccc(CNCc4ccc5c(c4)OCO5)cc3)c2)C(=O)Nc2ccccc2)CC1.O=C(O)C(F)(F)F	98	69	39
Cc1ccc2nc(C)cc(NC(=O)Nc3ccc(N(C)C)cc3)c2c1	100	41	12
Cc1cc(N(C)C)nc(Nc2ccc(NC(=O)C(C)Oc3ccccc3)cc2)n1 (centres undefined)	98	30	2
O=C(/C=C/c1ccc([N+](=O)[O-])cc1)N1CCC(NS(=O)(=O)c2ccc(F)cc2)CC1	96	0	0
Nc1ncc(-c2ccsc2)cc1-c1nc2ccccc2[nH]1	99	8	33
Cl.c1ccc2c(c1)ncn2-c1ccnc(Nc2ccncc2)n1	89	80	0
FC(F)(F)c1ccc2[nH]c(-c3ccc(-c4ccc(CNCc5cnn(-c6ccccc6)n5)cc4)s3)nc2c1.O=C(O)C(F)(F)F	100	89	27
Clc1ccc(-c2[nH]c3ccccc3c2CN2CCC(N3CCCCC3)CC2)cc1	93	15	5
CN(CCCCCN1CCC(NC(=O)Nc2ccc(Oc3ccccc3)cc2)C1)C(=O)/C=C/c1ccc(Cl)c(Cl)c1 (centres undefined)	98	14	50
CN1CCC(Oc2cc(NC(=O)Nc3ccc(-c4ccncc4)c(Cl)c3)ccc2Cl)CC1	99	100	23
COc1ccc2nc3cc(Cl)ccc3c(Nc3ccc(O)c(CN4CC5CCC(CC5)C4)c3)c2c1.Cl	100	100	17
CCCCN(CCCC)CC(O)c1cc(-c2ccc(Cl)cc2)nc2c(Cl)cc(Cl)cc12.Cl (centres undefined)	97	97	0
O=C(Nc1ccc(-c2cccc(-c3nc4ccccc4[nH]3)c2)cc1)Nc1ccc(F)c(F)c1F	100	96	74
NC(CC1CC(=O)N1CC(=O)O)C(=O)O (centres undefined)	95	0	56
COc1ccc(Nc2ncc3c(-c4cccc(NC(=O)Cc5cccc(O)c5)c4)c[nH]c3n2)cc1OC	100	96	44
CN1CCN(CCCN(Cc2ccc(-c3ccc(CNCc4ccc5c(c4)OCO5)cc3)cc2)C(=O)Nc2ccccc2)CC1.O=C(O)C(F)(F)F	94	77	36
N#Cc1ccccc1S(=O)(=O)N1CCCC(CNC(=O)[C@H](CC2CCCCC2)NC(=O)c2cc3ccccc3s2)C1 (some centres undefined)	97	92	9
